# Assay results as given in PubChem BioAssay (NCI).
# Compounds without any hit were thinned out: in the full panel of roughly 83,000, 20% have a hit.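 Note: values are percent growth. 100 is the growth of untreated cells, values between 100 and 0 indicate rising inhibition; between -100 and 0 indicates cell death.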 Values without a mark were called inactive. Activity calls are given as the source filed them. Rule for the calls: active = growth percent below 10; inactive = the rest.
# Experiments:
# Experiment in all cases: NCI-60 one-dose screen, 48 h (100 = growth as untreated, 0 = no growth, -100 = all killed)
# Conditions in all cases: 10 µM unless noted
# NCI-H23 lung = tested on: NCI-H23 lung
# NCI-H226 lung = tested on: NCI-H226 lung
# NCI-H322M lung = tested on: NCI-H322M lung
# HOP-62 NSCLC = tested on: HOP-62 NSCLC
# NCI-H460 lung = tested on: NCI-H460 lung
# HOP-92 NSCLC = tested on: HOP-92 NSCLC
# NCI-H522 lung = tested on: NCI-H522 lung
# A549/ATCC NSCLC = tested on: A549/ATCC NSCLC
# 786-0 renal = tested on: 786-0 renal
# COLO 205 colon = tested on: COLO 205 colon
# DU-145 prostate = tested on: DU-145 prostate
# K-562 leukemia = tested on: K-562 leukemia
# MALME-3M melanoma = tested on: MALME-3M melanoma
# MDA-MB-231 breast = tested on: MDA-MB-231 breast
# RXF 393 renal = tested on: RXF 393 renal
# SF-268 CNS = tested on: SF-268 CNS
# SF-295 CNS = tested on: SF-295 CNS
# SF-539 CNS = tested on: SF-539 CNS
# UACC-257 melanoma = tested on: UACC-257 melanoma
# M14 melanoma = tested on: M14 melanoma
Structure (SMILES),growth (NCI-H23 lung),growth (NCI-H226 lung),growth (NCI-H322M lung),growth (HOP-62 NSCLC),growth (NCI-H460 lung),growth (HOP-92 NSCLC),growth (NCI-H522 lung),growth (A549/ATCC NSCLC),growth (786-0 renal),growth (COLO 205 colon),growth (DU-145 prostate),growth (K-562 leukemia),growth (MALME-3M melanoma),growth (MDA-MB-231 breast),growth (RXF 393 renal),growth (SF-268 CNS),growth (SF-295 CNS),growth (SF-539 CNS),growth (UACC-257 melanoma),growth (M14 melanoma)
COc1c(N2CC3CCCN(C(C)=O)C3C2)c(F)cc2c(=O)c(C(=O)N[C@H]3C(O)[C@@H](O)C(CO)O[C@H]3O)cn(C3CC3)c12 (stereo not given in full),105%,108%,106%,103%,108%,103%,94.9%,103%,101%,110%,112%,103%,117%,103%,128%,92.3%,103%,103%,103%,110%
COc1ccc(-c2ncnc3c2ncn3CC#CCCl)cc1,59.1%,56.5%,92%,77.5%,67.8%,9.39% (active),49%,60.1%,36.4%,80%,87.6%,58.3%,20.2%,70.1%,29.7%,62.9%,95.3%,92.3%,59.5%,70.1%
COc1ccc(-c2cc(-c3ccc(Cl)cc3)c(C#N)c(=O)n2CCCCCC(=O)Nc2ccccc2N)cc1,63.1%,72.9%,61.4%,41.8%,26.7%,13%,33.7%,35.7%,41.5%,10.1%,49.8%,15%,39%,55.6%,29.8%,75.9%,-19.5% (active),60%,23.4%,-10.9% (active)
CN1CCN(c2ccc(-c3cc4c(Nc5ccc(F)c(Cl)c5)ncnn4c3)cc2)CC1,96.2%,89%,32.9%,103%,8.58% (active),76.8%,72.5%,71.4%,89.6%,37%,44.1%,0.617% (active),28.5%,91.1%,79.8%,69.2%,84.8%,50.5%,69.2%,66.7%
O=C1/C(=C/c2ccccc2[N+](=O)[O-])Oc2ccc(O)c(O)c21,33.5%,83.3%,81%,71.3%,60.6%,76.6%,-18% (active),72.3%,47.2%,57.7%,32.5%,17.2%,45%,45.6%,5.8% (active),60.4%,85.2%,29%,49.3%,54.9%
Brc1c[n+](Cc2ccc3ccccc3c2)cn1Cc1ccc2ccccc2c1,9.7% (active),34.4%,73.8%,48%,20.1%,-24% (active),13.3%,70%,44.3%,-49.6% (active),38.5%,10.5%,-4.88% (active),8.23% (active),21.6%,14.5%,49.6%,40.1%,-35.4% (active),1.8% (active)
CCOc1c(B(O)O)cccc1-c1nc2ccc3[nH]ncc3c2c2c1CCCC2,60.1%,54.3%,109%,48.3%,42.1%,33.5%,55.2%,64.5%,47.7%,48.6%,66.9%,63.4%,101%,33.9%,-5.22% (active),58.6%,59.3%,18.6%,135%,120%
O=C(Nn1c(NCC(=O)N2c3ccccc3Sc3ccccc32)nnc1-c1ccc(O)cc1)c1ccccc1,94.4%,104%,104%,99.5%,105%,91.2%,93.1%,106%,92.4%,112%,113%,118%,95.5%,95.3%,122%,105%,105%,105%,104%,92.8%
NCCCNc1nc2ccc(Cl)cc2c2c(=O)c3cc(F)ccc3sc12,82.9%,91.9%,74.9%,81.9%,-68.8% (active),30.3%,62.4%,58.2%,72.7%,31.9%,24.4%,-38.7% (active),103%,3.44% (active),62.3%,53.2%,103%,70.7%,98.3%,55%
CCOc1cccc(NC2=C(Br)C(=O)C(C)=C(C)C2=O)c1,67.5%,72%,96.2%,83.6%,100%,-8.14% (active),80.5%,103%,104%,123%,104%,0.431% (active),91.4%,34.3%,113%,94.1%,101%,94.9%,68%,87.1%
CCN1C(=O)N(CC)C2Nn3c(s/c(=C4\C(=O)N(CC(C)C)c5ccccc54)c3=O)=NC21 (stereo not given),43%,84.1%,64.9%,55.2%,24.5%,81.2%,15.9%,44.6%,35.3%,4.64% (active),34.5%,15.6%,70%,19.6%,-3.71% (active),66.1%,42.4%,7.6% (active),87.5%,18.9%
COc1cc2oc(-c3ccc(O)cc3)cc(=O)c2c(O)c1-c1c(OC)cc(O)c2c(=O)cc(-c3ccc(O)cc3)oc12,31.9%,70.8%,28.8%,27%,11.8%,62.3%,45.8%,69.8%,48.8%,67.5%,53.5%,44.5%,63.2%,48.5%,-44.1% (active),12.8%,67.1%,18%,91.5%,28%
Cc1cc(C)c(-c2c(N)cc(Br)cc2Br)c(N)c1,70.9%,76.3%,102%,39.4%,83%,-6% (active),62.9%,55.5%,45.9%,54%,71.2%,13.4%,26.9%,56.4%,10.5%,76.1%,36.7%,46.9%,66.8%,41.4%
CCCCNC(=O)Oc1ccc(/C(=C(\C)c2ccc(Cl)cc2)c2ccc(OCCN(CC)CC)cc2)cc1,85.6%,103%,87.9%,74.3%,72.6%,67.2%,98.4%,61.6%,59.2%,63.3%,81.7%,8.22% (active),65.1%,70.2%,79.4%,65.5%,85.2%,71.7%,-1.69% (active),22.6%
C/C(=C(/c1ccccc1)c1ccc(N2C(=O)c3cccc4c(N5CCN(C)CC5)ccc(c34)C2=O)cc1)c1ccccc1,59.7%,69.6%,99.9%,86.1%,83.3%,67.4%,81.5%,71.1%,87.6%,81.1%,82.8%,9.2% (active),81.4%,94.5%,74.8%,96.2%,83.3%,72.3%,79.8%,85.6%
